Our source for the growth values is PubChem BioAssay (NCI).

This is part of a sample that, as a whole, favours compounds with a hit. Of some 83,000 tested, about 20% had one in any assay.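 96-well plates, one dose, 48 hours. Percent growth reported; active if below 10.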 Activity calls are given as the source filed them.

This test has as its system U251 CNS. Description: NCI-60 one-dose screen, 48 h (100 = growth as untreated, 0 = no growth, -100 = all killed). The following applies: 10 µM unless noted.
As for `COCCOc1ccc2ncc(C#Cc3cncc(C(=O)Nc4ccc(CN5CCN(C)CC5)c(C(F)(F)F)c4)c3)n2n1`, the growth was 37.9% (inactive).

Take `CCOC(=O)c1c(N)c(C#N)cn1Cc1ccc(Cl)cc1Cl`: the growth is 64.1% (inactive).

With `Cc1ccc(Nc2nc(SC(C)C)nc(-c3ccccc3)c2C#N)cc1`, the growth is 103% (inactive).

With `O=C(CSc1nc2ccccc2c(=O)n1-c1ccc(Cl)c(Cl)c1)Nc1ccc(S(=O)(=O)Nc2ccc(Cl)nn2)cc1`, the growth is 91.6% (inactive).

On to `N#Cc1cnc2ccc(-c3cnc4n[nH]nc4c3)cc2c1N1CCc2cc(F)c(Cl)cc21`, for which the growth was 21.1% (inactive).

As to `CNC(=O)Nc1ccc(Nc2cc(-c3ccc(-n4cccn4)cc3)[nH]n2)c(C)c1`, the growth is 106% (inactive).

Regarding `CN1CCN(Cc2ccc(NC(=O)c3cncc(C#Cc4cnc5ccc(N)nn45)c3)cc2C(F)(F)F)CC1`, the growth was 54.6% (inactive).

Consider `Cc1cc(=O)oc2cc(OCCCOc3ccc(/C=C/C(=O)Nc4ccc(Br)cc4)cc3)ccc12`, for which the growth was 97.8% (inactive).

As to `C/C(CC1(O)C(=O)Nc2ccccc21)=N\O` (stereo unspecified), the growth was 98.8% (inactive).

For `Cc1ccc2c(n1)C(=O)C(Cl)=C(Nc1ccccc1C(=O)OC(C)(C)C)C2=O`, the growth was 71.5% (inactive).

With `COc1ccc(/C=N\NC(=O)c2cnn(CC(O)c3ccccc3)c2N)cc1OCc1ccc(Cl)cc1` (stereo unspecified), the growth was 60.6% (inactive).

In the case of `NC(N)=NS(=O)(=O)c1ccc(N=Nc2c(N)nn(-c3ccc([N+](=O)[O-])cc3[N+](=O)[O-])c2N)cc1`, the growth was 99.9% (inactive).

As to `COc1ccccc1Cn1cc(C#N)c(N)c1C(=O)c1ccc(Br)cc1`, the growth is 102% (inactive).

In the case of `CC(=C(c1ccc(OCCN2CCCC2)cc1)c1ccc(OCCN2CCCC2)cc1)c1ccc(Cl)cc1`, the growth is -75.1% (active).

Turning to `CCN(CC)CCOc1ccc(C(=C(C)Cc2ccc(OC)cc2)c2ccc(OCCN(CC)CC)cc2)cc1`, the growth was 9.54% (active).

Regarding `Fc1ccc(-c2cn3c(-c4c[nH]c5ccc(Br)cc45)csc3n2)cc1`, the growth is 47.8% (inactive).

As to `CC1=C(C)C(=O)C(Nc2cccc(C(=O)OC(C)(C)C)c2)=CC1=O`, the growth is 64.3% (inactive).

As for `CSc1ccc(/C(=N/N=C(N)N)c2ccc(Cl)cc2)cc1`, the growth was -13.5% (active).

As to `O=C(/C=C/Nc1ccc(S(=O)(=O)Nc2ncccn2)cc1)c1ccc(N=Cc2c(O)[nH]c3ccccc23)cc1`, the growth was 103% (inactive).

On to `N#Cc1c(-c2cccs2)cc(-c2cnccn2)nc1SCC(=O)N/N=C/c1cccs1`, for which the growth was 19.5% (inactive).

For `O=S(=O)(NCCCNc1nccc(-c2[nH]c(-c3ccccc3)nc2-c2ccc(F)c(O)c2)n1)c1ccccc1`, the growth was 114% (inactive).

As to `CC1(C)CC[C@]2(C(=O)NCCCCCCN(CCCN)CCCN)CC[C@]3(C)C(=CC[C@@H]4[C@@]5(C)CC[C@H](O)C(C)(C)[C@@H]5CC[C@]43C)[C@@H]2C1`, the growth was 94% (inactive).

Turning to `CCOC(=O)c1c(NCC(=O)Nc2cccc([N+](=O)[O-])c2)sc(C(C)=O)c1C`, the growth was -13.2% (active).

On to `O=c1oc2ccc(-c3ccc(F)cc3F)cc2c(=O)n1-c1ccc(Br)cc1F`, for which the growth was 64% (inactive).

For the compound `Cc1ccc2c(n1)C(=O)C(Cl)=C(Nc1cccc(C(=O)OC(C)(C)C)c1)C2=O`, the growth is 88.5% (inactive).

For the compound `C/C(=C(\c1ccc(O)cc1)c1ccc(OCCN2CCCCCC2)cc1)c1ccc(Cl)cc1`, the growth was -81.1% (active).

As for `CC1=C(C)C(=O)C(Nc2cccc(C(F)(F)F)c2)=C(Br)C1=O`, the growth is 87.4% (inactive).

As to `CC(C)C(/C=C/c1[nH]ncc1-c1cc(Cl)ccc1O)N1CCOCC1` (stereo unspecified), the growth is 97.3% (inactive).

Turning to `Fc1cccc(Cl)c1/C=N/Nc1nc(N/N=C/c2c(F)cccc2Cl)nc(N2CCCCC2)n1`, the growth was 26.8% (inactive).

Turning to `COc1ccc(C2C(C#N)=C(/N=C/c3ccc(Cl)cc3)Oc3c2sc2c(C)cccc32)cc1` (stereo unspecified), the growth is 14.1% (inactive).

As to `O=C(CCCCCCNC(=O)C(O)(O)C(F)(F)F)Nc1ccc(Cl)cc1`, the growth is 13.9% (inactive).

Take `O=C1C(SCc2ccccc2)=C(Cl)CN1c1ccc(Cl)cc1`: the growth is 86.3% (inactive).

Turning to `Cc1ccc(-c2nc(SCC(=O)c3ccccc3)nc(Nc3ccc(S(N)(=O)=O)cc3)c2C#N)cc1`, the growth was 47.4% (inactive).

Regarding `O=C1C(N2CCN(c3ccccc3)CC2)=C(Cl)C(=O)c2ncccc21`, the growth is 79.5% (inactive).

Turning to `C#Cc1nc(C(=O)NCCCCCCC(=O)NO)cs1`, the growth was 6.04% (active).

As to `C[C@H](Nc1ncnc2ccc(-c3cnc(Cl)c(NS(C)(=O)=O)c3)cc12)c1ccccc1`, the growth is -52.6% (active).
